The list is not random: actives were taken first. Their share in the collection is about 1.7%.
eIF4H inh: inhibitors of RNA binding by human eIF4H | Q15056 | eIF4H fluorescence polarization binding assay | inhibition, % at 35 µM | 290,000 tested, 0.94% active | AID 2012;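 also: calls also rest on retests at 20 µM and on dose response follow-up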
EBV gp42 block: EBV gp42 inhibition; Q1HVG2; Fluorescence polarization binding assay, mP read-out; inhibition, % (tested at 21.74 µM); 220,000 tested, 0.42% active; in the data active = inhibition above about 50%
eIF4E 4G PPI: inhibitors of eIF4E and eIF4G interaction in translation initiation; P63073+Q04637; TR-FRET eIF4E-eIF4GI(517-606) binding, 2 h; inhibition, % at 21.7 µM; 220,000 tested, 0.37% active; AID 782;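 active = inhibition above about 30%, limit read from the data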;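 also: 0% = full FRET control wells and 100% = background wells lacking eIF4GI fragment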
PABP polyA inh: PABP-poly(A) binding inhibition | calls only at 35 µM | P11940 | 290,000 tested, 1% active | PABP-poly(A) RNA binding, fluorescence polarization;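 also: calls also rest on retests at 20 µM and on dose response follow-up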
MLLE-PAM2 inh: inhibitors of microRNA-mediated deadenylation, human PABP1 MLLE binding | P11940 | 360,000 tested, 0.36% active | inhibition, % at 20 µM | GST-MLLE / FITC-PAM2 fluorescence polarization | AID 588489; in the data active = inhibition above about 35%, passing the limit was not always enough;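 also: plate controls were DMSO wells with GST-MLLE for no effect and wells lacking GST-MLLE protein for full effect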
* marks the source's active call; other numbers are inactive results; i = inactive; ? = inconclusive; . = no result shown; + = active, no number; [ ] = another dose, or the depositor's remark. Unless noted, no rule for the calls is given here.

SMILES	eIF4H inh	EBV gp42 block	eIF4E 4G PPI	PABP polyA inh	MLLE-PAM2 inh
COc1ccc2cc(C(=O)NCc3ccco3)c(=O)oc2c1	-4	-17	.	i	-10
Cc1cc(CN(C)C(=O)c2ccc3nc(Cc4ccccc4F)oc3c2)on1	-12	.	.	i	-12
CN(C)CCCNC(=O)c1ccc(=O)[nH]n1	91*	-9	0	+	-4
CCCCOCCOC(=O)C1OC1(C)c1ccccc1 (configuration not stated)	.	.	.	.	17
Cc1cccc(NC(=O)CN2C(=O)S/C(=C\c3ccc(-c4cccc(C(=O)O)c4C)o3)C2=O)c1	92*	-6	2	i	.
COc1ccc(C2NC3=C(CCCC3)C(C#N)(C#N)C2(C#N)C#N)cc1 (configuration not stated)	?	6	.	?	.
CCOc1cc(N2CCOCC2)c(OCC)cc1NC(=O)CN1CCCC(C)C1 (configuration not stated)	?	-21	2	+	-10
CCOC(=O)N1CC=C2C(C#N)=C(N)C(C#N)(C#N)[C@H](c3cccs3)C2C1 (some centres not stated)	?	-7	2	i	17
COc1ccc(NC(=S)NC(=O)c2ccccc2)cn1	7	.	.	i	42*
CCCCn1c(N)c(N(CCOC)C(=O)C2CCN(S(=O)(=O)c3ccccc3)CC2)c(=O)[nH]c1=O	.	.	.	.	-2
O=[N+]([O-])c1ccc(CN2[C@H](COCc3ccccc3)[C@@H](N3CCCC3)CS2(=O)=O)cc1	.	.	.	.	0
CC(C)CN(C(=O)COC(=O)c1cc2c(s1)CCC2)C1CCS(=O)(=O)C1 (configuration not stated)	86*	19	14	+	1
CCN1CSC(=S)N(Cc2ccccc2)C1	18	.	.	i	38
CCOC(=O)C1=C(O)/C(=C\c2sccc2C)N=C1C	78*	-25	23	+	9
CCC1(C)Cc2ccccc2/C(=C/C(=O)N2CCCCC2)N1 (configuration not stated)	30	8	4	+	24
CCn1c2ccccc2c2cc(NC(=O)c3coc(=O)c(Br)c3)ccc21	105*	97*	22	i	104
Nc1c(S(=O)(=O)O)cc(NC(=O)c2ccccc2)c2c1C(=O)c1ccccc1C2=O	?	.	.	+	17
COC/C=C/C1=CC2=CC(=O)C(C)(OC(=O)c3cnc4ccccc4n3)C(=O)C2=CN1Cc1ccccc1 (configuration not stated)	59*	0	3	i	1
Cc1ccc2cc(CN(CCN3CCOCC3)Cc3nnnn3Cc3ccco3)c(=O)[nH]c2c1C	86*	-9	17	+	-17
N#Cc1ccc(NC(=O)CSc2cn[nH]n2)cc1	-12	.	.	i	6
Cc1[nH]c(=O)[nH]c(=O)c1/C=C/C(=O)OCC(C)C	?	-1	5	+	8
Cc1ccc(-n2sc3ccccc3c2=O)cc1S(=O)(=O)N1CCCCC1	-3	13	32*	i	8
Cc1cc(C(=O)NNC(=O)Cc2ccc(Cl)cc2)c(C)o1	.	.	.	.	-3
CCOc1cc(N2CCOCC2)c(OCC)cc1NS(=O)(=O)c1cc(NC(C)=O)ccc1OC	59*	.	.	i	-12
Cn1cncc1C(=O)c1ccccc1	1	-9	2	i	9
SMILES	eIF4H inh	EBV gp42 block	eIF4E 4G PPI	PABP polyA inh	MLLE-PAM2 inh
O=C(NC(=S)Nc1cccc2c(O)cccc12)c1ccco1	66*	.	.	+	25
CCCN1C(=O)c2cccc3c(N4CCCCC4)ccc(c23)C1=O	?	80*	-43	i	18
O=C(CCNc1ccc(Cc2ccncc2)cc1)c1ccc([N+](=O)[O-])cc1	-11	3	-3	i	40*
COc1ccc(OC)c(S(=O)(=O)N2CCCCC2C(=O)N2CCN(c3ccccn3)CC2)c1 (configuration not stated)	5	4	-1	i	38*
Cn1c(N)c(C(=O)COC(=O)c2cc(-c3ccco3)nc3ccccc23)c(=O)n(C)c1=O	?	15	4	+	6
NNC(=O)c1nc[nH]c1C(=O)Nc1ccccc1[N+](=O)[O-]	55*	-18	1	+	6
COc1ccc2cc(CNCCOCCOCCNCc3ccc4cc(OC)ccc4c3)ccc2c1	.	.	.	.	-3
COc1ccc(NC(=O)CSc2nnc(CCC(=O)O)c(=O)n2N)cc1	6	-7	-6	i	46*
Cc1ccc(Cl)cc1NC(=O)c1cc(S(=O)(=O)N2CCOCC2)cn1C	0	.	.	i	-20
CCOc1ccc(NC(=O)/C(C#N)=C/c2ccc(N3CCCC3)c(C)c2)cc1	37	94*	2	i	-75
N=c1c(C(=O)NC2CCCCC2)cc2c(=O)n3ccccc3nc2n1Cc1ccco1	48	.	.	i	-10
COCCN1C=C2C(=O)C(C)(OC(=O)c3cccs3)C(=O)C=C2C=C1CCCC(=O)OC (configuration not stated)	64	8	-2	i	21
c1ccc(-c2ccc(-c3nccc4ccccc34)[nH]2)cc1	62*	-15	1	+	.
COc1ccc(NC(=S)NC(NC(=O)c2ccccc2Cl)C(Cl)(Cl)Cl)c([N+](=O)[O-])c1 (configuration not stated)	0	-1	2	i	39*
CCOc1ccccc1NC(=O)c1ccc2c(c1)C(=O)N(CC)C2=O	-11	.	.	i	4
CCOc1ccccc1-c1cncc(NC)n1	.	.	.	.	-1
Cc1cccnc1NC(=O)c1cccc(S(=O)(=O)NCc2ccccc2)c1	.	.	.	.	11
CC(C)(C)c1cc(C(=O)NNc2cc(C(F)(F)F)ccc2Cl)n(Cc2ccccc2)n1	52*	-16	5	i	-25
CC1=NN(c2ccc(C(=O)OC(C)C)cc2)C(=O)/C1=C\C=C\c1ccco1	43	-12	0	i	12
Cc1ccc(C(=O)NC(=S)Nc2ccc(N3CCN(C(=O)c4ccco4)CC3)cc2)cc1	-6	.	.	i	40*
O=C1CC(C(=O)Nc2ccccc2)S/C(=N\NC(=O)c2ccccc2Cl)N1 (configuration not stated)	6	-5	0	i	-8
COc1cc(C2c3c(n[nH]c3C)C(=O)N2c2ccc(C)cc2)ccc1O (configuration not stated)	8	-8	-2	i	0
CCCN1C(=O)c2ccccc2NC1c1ccc(Cl)c(Cl)c1 (configuration not stated)	-8	.	.	i	-4
COc1ccc(-c2nnc3ccc(SCC(=O)N4CCCC4)nn23)cc1	-4	-12	-3	i	7
CCOC(=O)CN1CC(C)(C)N(CC(=O)OCC)CC1(C)C	.	.	.	.	-3
Cn1nc(C(=O)O)c(=O)n(C)c1=O	.	.	.	.	40*
O=C(O)c1cccc(Nc2c3ccccc3nc3ccccc23)c1	4	.	.	i	-2
Cc1noc(C)c1-c1csc(N2CCC(C(N)=O)CC2)n1	.	.	.	.	40*
Cc1c2ccncc2cc2c1[nH]c1ccccc12	.	.	.	.	-45
O=C(NC(=S)Nc1ccccc1Cl)c1cncc(Br)c1	1	.	.	i	43*

Screening results deposited in PubChem by several laboratories.
